{"source": "PubChem BioAssay (NCI)", "note": "The panel holds about 83,000 compounds, 20% with a hit somewhere; the sample as a whole holds those more often.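 96-well plates, one dose, 48 hours. Percent growth reported; active if below 10.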 A number with no mark means an inactive call. The source made the active and inactive calls.", "data": [{"system": "MDA-MB-468 breast", "assay": "NCI-60 one-dose screen, 48 h (100 = growth as untreated, 0 = no growth, -100 = all killed)", "settings": "10 µM unless noted", "values": [{"smiles": "CC/C=C\\CCC/C=C1/C(=O)C=C[C@@H]1C/C=C\\CCCC(=O)O", "growth": "76.1%"}, {"smiles": "CCSc1nc2ccccc2o1", "growth": "111%"}, {"smiles": "CN1CCc2c(c3ccccc3c3ccccc23)C1", "growth": "30.7%"}, {"smiles": "O=C1/C(=C/c2ccc([N+](=O)[O-])s2)Oc2ccc(Cl)cc21", "growth": "-36.2% (active)"}, {"smiles": "Clc1nc2ccc(Br)cc2cc1-c1nc2ccccc2[nH]1", "growth": "76.3%"}, {"smiles": "O=S(=O)(NCCNc1nccc(-c2c(-c3cccc(F)c3)nc3sccn23)n1)c1ccccc1", "growth": "43.6%"}, {"smiles": "C[n+]1c(/C=C/c2ccc([N+](=O)[O-])cc2)ccc2ccccc21", "growth": "52.5%"}, {"smiles": "COc1cc2nc(-c3ccc(-c4nn[nH]n4)cc3)[nH]c(=O)c2cc1OC", "growth": "104%"}, {"smiles": "O=C(/C=C/c1cn(-c2ccccc2)nc1-c1ccc(Cl)cc1)c1cc2ccccc2oc1=O", "growth": "64.6%"}, {"smiles": "C[C@H]1c2ccccc2CN1CCCOc1cc2c(cc1OCC1CC1)C1(CCCC1)C(N)=N2", "growth": "29.2%"}, {"smiles": "CCN1CCN(c2nc(C)cc(N(CCCNc3ccnc4cc(Cl)ccc34)Cc3ccco3)n2)CC1", "growth": "84.2%"}, {"smiles": "O=C(/C=C/c1cccc(Br)c1)c1cccc(OCCCCOc2cccc(C(=O)/C=C/c3cccc(Br)c3)c2)c1", "growth": "102%"}, {"smiles": "O=S(=O)(Nc1cc(Cl)c(F)c(Cl)c1)c1ccc(-c2cnc(C3CC3)o2)cc1", "growth": "13.5%"}, {"smiles": "CCCCCC(=O)Oc1ccc(/C(=C(\\C)c2ccc(OC)cc2)c2ccc(OCCN3CCCCC3)cc2)cc1", "growth": "85.3%"}, {"smiles": "ClC1=C(Cl)C(Cl)=C(Cl)C1=Cc1ccc(Cl)cc1Cl", "growth": "-74.9% (active)"}, {"smiles": "COc1ccc2[nH]c(-c3ccc(Cl)cc3)cc(=O)c2c1", "growth": "99%"}, {"smiles": "CC(=S)Nc1ccccc1", "growth": "103%"}, {"smiles": "CN(CC(=O)N(Cc1ccc(C2CCCCC2)cc1)c1ccc(C(=O)NO)cc1)S(=O)(=O)c1c(F)c(F)c(F)c(F)c1F", "growth": "-36.3% (active)"}, {"smiles": "CC1(C)CC[C@]2(C(N)=O)CC[C@]3(C)C(=CC[C@@H]4[C@@]5(C)C/C(=C/c6ccncc6)C(=O)C(C)(C)[C@@H]5CC[C@]43C)[C@@H]2C1", "growth": "-25.2% [100 µM] (active)"}, {"smiles": "Cn1c(=O)c2[nH]c(C(O)c3ccc(Cl)cc3)nc2n(C)c1=O", "note": "(stereo not given)", "growth": "96.7%"}, {"smiles": "COc1cc(C(=O)Nc2ccc(N(C)C)cc2)cc(OC)c1OC", "growth": "80%"}, {"smiles": "CC(=O)Oc1ccc(C2=Cc3ccc(OC(C)=O)cc3OC2C)cc1", "note": "(stereo not given)", "growth": "56.5%"}, {"smiles": "CN(C)CCCn1c2c(c3ncccc3c1=O)C(=O)c1ccccc1-2", "growth": "31.7%"}, {"smiles": "CN1CCN(C2=Nc3ccccc3Oc3ccc(Cl)cc32)CC1", "growth": "100%"}, {"smiles": "CC(=O)N1N=C(c2cccc(Nc3ccncc3)c2)CC1c1ccc2c(c1)OCO2", "note": "(stereo not given)", "growth": "85.5%"}, {"smiles": "C/C=C/C1=CN2C(=O)c3cc(OC4OC(C)C(NC)C(C)(O)C4O)c(C)cc3N=C[C@@H]2C1", "note": "(stereo not given in full)", "growth": "-52.9% (active)"}, {"smiles": "CC(=O)NCC(=O)N1[C@@H]2CC[C@H]1c1ccc(Nc3ncc(C(F)(F)F)c(NC4CCC4)n3)cc12", "growth": "72% [2.5 µM]"}, {"smiles": "Nc1nc2c(ncn2C2OC3COP(=O)(O)OC4C(COP(=O)(O)OC2C3O)OC(n2cnc3c(N)ncnc32)C4O)c(=O)[nH]1", "note": "(stereo not given)", "growth": "116%"}, {"smiles": "Cc1ccc(/C=C2\\COc3ccc(O)c(O)c3C2=O)cc1", "growth": "-18.5% (active)"}, {"smiles": "O=c1cc(C(F)(F)F)c2cc(-c3cc4ccccc4c(=O)o3)c(O)cc2o1", "growth": "61.4%"}, {"smiles": "CN(C)c1ncc(C#Cc2c(F)cccc2F)c2ccccc12", "growth": "-7.26% (active)"}, {"smiles": "NC(CCc1nc2ccccc2c(=O)[nH]1)C(=O)O", "note": "(stereo not given)", "growth": "105%"}, {"smiles": "O=C1N[C@@H]2NC(=[N+]3CCOCC3)N[C@@H]2N1", "growth": "99.6%"}, {"smiles": "COc1ccc(Oc2nc(Nc3ccc(N4CCOCC4)nc3)ncc2NC(=O)c2cc(OC)cc(OC)c2)cc1", "growth": "82.1%"}, {"smiles": "O=C1c2cccc3cccc(c23)C(=O)N1CC#Cc1ccc2c3c(cccc13)C(=O)N(CCO)C2=O", "growth": "94.2%"}, {"smiles": "CCOC(=O)c1cc(C#N)n2ccc3ccccc3c12", "growth": "98.4%"}, {"smiles": "COC1=CC(c2ccc[nH]2)=N/C1=C\\c1[nH]c(C)c(C(=O)CCCCC(=O)Oc2ccc3c(c2)CCC2C3CC[C@]3(C)[C@@H](O)CC[C@@H]23)c1C", "note": "(stereo not given in full)", "growth": "52.2%"}, {"smiles": "Nc1c(C(=O)Nc2cccc3ccccc23)sc2nc3c(cc12)CCCC3", "growth": "35%"}, {"smiles": "CCCCCCCC(=O)OCC/C=C/C1OC1C1OC(=O)/C=C\\C=C\\C(=O)N(C(C)=O)C(=O)/C=C(/C)CCC2OC2C1OC(=O)NC(C)=O", "note": "(stereo not given)", "growth": "-3.75% (active)"}, {"smiles": "COc1ccc2c(c1)C=CC(C#N)N2C(=O)c1ccccc1", "note": "(stereo not given)", "growth": "13.1%"}]}]}
